Screens from PubChem BioAssay.
Sampled rows, rich in hits. Any-hit rate of the full collection: about 1.8%.
Mito fusion yeast = inhibitors of mitochondrial division or activators of mitochondrial fusion | S. cerevisiae fusion-defective mutant growth rescue, CellTiterGlo 48 h | Potency, µM (titrated, usually from 46.1 µM), actives largely listed as activators | 320,000 compounds, 0.23% hits; further: nearly all actives have a fitted effect of over 45% in size
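Growth-rescue viability read-out: after 48 h at the non-permissive 37C in glycerol/ethanol YPEG, yeast mitochondrial fusion mutants are measured by CellTiterGlo luminescence; compounds (23 nl pinned per well) restoring growth score as division inhibitors or fusion activators.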
TCR activator = T cell receptor activation; Potency, µM (doses to about 9.22 µM), actives largely listed as activators; primary human leukocytes, anti-CD3, IL-2 HTRF, 48 h; AID 504894; 330,000 tested, under 10 active
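Primary human leukocytes incubated 48 hr with anti-CD3 beads plus compound, without co-stimulation. Secreted IL-2 measured by HTRF (europium cryptate/d2 anti-IL-2 pair, 320 nm excitation, 665 nm emission).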
Glioma ERSR ind = induces the endoplasmic reticulum stress response in human glioma cells; AID 602332; 420,000 compounds, 0.02% hits; U87-MG GRP78 promoter luciferase reporter, 16 h; Potency, µM, usual class: activators; further: series mostly up to about 76 µM; nearly all actives have a fitted effect of over 35% in size
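Stably transfected U87-MG glioma cells carrying a GRP78-based luciferase sensor; 16 h compound incubation. Luminescence end-point read 10 min after Bright-Glo addition at room temperature.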
A-T KAP1 phos = candidate therapy for ataxia-telangiectasia; 320,000 compounds, 0.19% hits; Potency, µM (doses to about 57.5 µM), usual class: activators; AID 485349; F2112 A-T fibroblasts, KAP-1 phosphorylation AlphaLISA; neocarzinostatin DNA damage 30 min before lysis; further: nearly all actives have a fitted effect of over 45% in size
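ATM-like activity read as KAP-1 phosphorylation via AlphaLISA donor/acceptor antibody pairs after lysis and 6 hr at 25C. Cells were ATM-null patient fibroblasts (F2112, hTERT), dosed 60 min, then exposed to the DSB inducer NCS for 30 min.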
MBNL1-CUG inh = blocks human MBNL1 binding to CUG repeat RNA; Potency, µM (series often up to 57.5 µM), actives largely listed as inhibitors; Q9NR56; 280,000 compounds, 0.036% hits; TR-FRET MBNL1-His/biotin-(CUG)12 binding, 665/545 ratio; active means well fitted inhibition curve with a large enough effect in the signal ratio, with a control signal flat, not every such curve was filed as active; inconclusive means small, poorly fitted or top-dose-only effect, or effect the other way, or a change in a side signal; inactive means no such curve, though single readings can be large or run the other way; the % refers to the signal ratio
Target sequence (Q9NR56 whole entry, looked up): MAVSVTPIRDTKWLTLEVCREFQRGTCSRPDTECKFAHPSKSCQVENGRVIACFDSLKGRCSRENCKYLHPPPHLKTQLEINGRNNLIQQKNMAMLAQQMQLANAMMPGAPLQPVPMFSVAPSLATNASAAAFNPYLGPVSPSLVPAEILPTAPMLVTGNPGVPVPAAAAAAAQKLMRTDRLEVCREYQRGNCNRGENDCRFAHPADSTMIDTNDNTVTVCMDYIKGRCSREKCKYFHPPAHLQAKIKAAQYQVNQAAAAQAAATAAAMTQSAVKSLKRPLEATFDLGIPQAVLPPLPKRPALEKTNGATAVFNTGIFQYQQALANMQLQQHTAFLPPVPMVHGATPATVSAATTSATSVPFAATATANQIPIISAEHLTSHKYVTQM
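His-tagged MBNL1 binding to biotinylated (CUG)12 RNA was measured by TR-FRET using terbium anti-His antibody (0.055 ng/ul final) and streptavidin-XL665 (5 nM final). Compounds were titrated 92 nM to 58 uM; 60 min at room temperature.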
ClpP mod = qHTS Assay for Activators of ClpP. 340,000 compounds, 1.9% hits. purified B. subtilis ClpP, FRET peptide cleavage, 20 min. Potency, µM (titrated, usually from 57.5 µM). AID 651965, 2013. ATP-dependent Clp protease proteolytic subunit (Bacillus subtilis (strain 168)), P80244; active means well fitted falling curve with a large enough effect; inconclusive means small, poorly fitted or top-dose-only effect; inactive means no such curve, though single readings can be large or run the other way; further: the source files actives as falling curves though it sought activators and does not explain the sign; nearly all actives have a fitted effect of over 65% in size
Target sequence (P80244 whole entry, looked up): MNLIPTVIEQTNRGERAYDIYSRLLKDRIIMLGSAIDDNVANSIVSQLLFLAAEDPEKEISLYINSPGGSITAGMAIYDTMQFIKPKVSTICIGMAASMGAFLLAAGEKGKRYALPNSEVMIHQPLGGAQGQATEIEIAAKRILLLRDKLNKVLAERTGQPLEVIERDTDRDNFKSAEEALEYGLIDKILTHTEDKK
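ClpP 10 microg/mL final, pH 8 Tris/KCl buffer with BSA, glycerol, Tween-20; compound pinned in; FRET-FV substrate; RT 20 min; Ex320/Em430; ΔFRET vs ADEP 5.8 microM, DMSO, no enzyme.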
A number is an active result; n = inactive; u = inconclusive; x = not tested or not shown; ! = not confirmed by another sample; [ ] = another dose, or the depositor's remark. Unless noted, the call rests on the fitted dose curve; in most records, active means well fitted curve in the direction sought with a large enough effect; inconclusive means small, poorly fitted or top-dose-only effect, or another doubt; inactive means no such curve, though single readings can be large; an effect the other way counts as inactive or inconclusive.

SMILES	Mito fusion yeast	TCR activator	Glioma ERSR ind	A-T KAP1 phos	MBNL1-CUG inh	ClpP mod
Cc1c(C(=O)O)oc2c3c(ccc12)OCCO3	n	n	n	n	n	18µM
CCOC(=O)Cc1c(C)nc2c(-c3ccc(Cl)cc3)c[nH]n2c1=O	n	n	n	n	n	3.2µM
COc1cc(-c2nc(-c3ccc4c(c3)-c3ccccc3S4(=O)=O)c(-c3ccccc3)[nH]2)cc(OC)c1OC	n	n	n	n	n	n
OCC1OC(n2ccc3c(SCc4ccccc4)ncnc32)C(O)C1O (stereo unspecified)	x	n	n	x	x	35.5µM
Cc1cc(=O)oc2cc(OCc3ccc(S(=O)(=O)N4CCOCC4)cc3)ccc12	n	n	n	n	n	3.16µM
CCOC(=O)c1ccccc1NC(=O)/C(C)=C/C(=O)O	n	n	n	n	n	u
COc1ccccc1CNC(=O)c1cnc2ccccn2c1=O	n	n	n	n	n	n
COc1ccc2c(c1)-c1nc(-n3ncc(C(=O)N(C)CC4CCCN(C)C4)c3C)ncc1CC2 (stereo unspecified)	x	x	n	x	x	x
CCOC(=O)Cc1c(C)nc2c(-c3ccc(Cl)cc3)c(C)nn2c1C	n	n	n	n	n	x
CC(C)(C)Sc1ccc2nc3c(n2c1)CCCC3	n	x	n	n	n	15.8µM
Cc1ccc(-c2cc(-c3ccc(F)cc3)c(C#N)c(N)n2)o1	n	n	n	u	u	x
CCOc1ccc(-c2cc(NC(=O)c3ccc(C)cc3)c(C(=O)OC)s2)cc1	x	x	n	x	x	u
CCCC[C@@H]1CCCO[C@@](C(=O)NCc2ccccc2)(C(F)(F)F)C1	x	x	n	x	x	x
C[C@@H]1CN(Cc2ccc3c(c2)CN(Cc2nc(-c4ccccc4)cs2)CCO3)C[C@H](C)O1	x	x	n	x	x	x
COc1ccc(NC(=O)c2cc3cc(OC)ccc3oc2=O)cc1	x	n	n	x	x	n
COc1ccc(Cl)cc1NC(=O)c1cc(-c2ccccc2O)n[nH]1	6.31µM	n	n	n	n[11.5 µM]	n
COC(=O)c1ccc(-c2nc3ccc(C)cc3o2)cc1	n	n	n	u	n	3.55µM
CC(C)=CCC/C(C)=C/CC/C(C)=C/CCC(=O)OC/C=C(\C)CCC=C(C)C	x	x	n	x	x	x
Cc1ccc(C)c(N2CCN(C(=O)CCS(=O)(=O)c3ccc4c(c3)CCN4C(=O)C3CC3)CC2)c1	11µM	n	n	n	n	n
Cc1ccc2cc(CNCc3cccc4ccccc34)c(N3CCC(O)CC3)nc2c1	x	x	n	x	x	x
CC(=O)Nc1ccc(NC(=S)NC(=O)c2ccc([N+](=O)[O-])cc2)cc1	n	n	n	n	u	6.31µM
O=C(Cn1c(=O)c2cccn2c2cccnc21)NCCCN1CCN(c2ccc(F)cc2)CC1	n	n	n	n	n	n
O=C(Nc1ncc2c(n1)-c1ccccc1OC2)c1ccc(Cl)cc1Cl	n	n	n	n	n	35µM
CC(=O)Nc1ccc(Nc2cc(C)nc3c(-c4ccc(Cl)cc4)c(C)nn23)cc1	n	n	n	u	n	28.2µM
C=C[C@@]1(C)CC[C@H]2C(=CC[C@@H]3[C@]2(C)CCC[C@@]3(C)C(=O)O)C1	x	x	n	x	x	x
SMILES	Mito fusion yeast	TCR activator	Glioma ERSR ind	A-T KAP1 phos	MBNL1-CUG inh	ClpP mod
O=C1CN(CC(=O)N2CCCCC2)c2ccccc2O1	n	n	n	n	u	n
OC1(c2cccnc2)CCN(Cc2ccc3c(c2)CN(Cc2ccc(F)c(F)c2)CCO3)CC1	x	x	n	x	x	x
CCOc1ncccc1C(=O)OCC(=O)Nc1ccc(-c2nc3ccc(C)cc3s2)cc1	n	n	n	n	n	3.55µM
CCOC(=O)N1CCN(C(=O)c2ccc3nc4ccsc4c(=O)n3c2)CC1	n	n	n	n	u	n
COc1cccc(CC(NC(C)=O)C(=O)NC2CCN(c3nc(C)cc(C)c3C#N)CC2)c1 (stereo unspecified)	n	n	n	n	n	u
O=S1(=O)N(Cc2ccccc2F)CCCN1Cc1c(F)cccc1Cl	n	n	n	n	n	31.6µM
Cc1ccc(-c2cc(-c3ccc(C)o3)nc(N)c2C#N)cc1	n	n	n	n	u	22.4µM
c1ccc(-c2noc(-c3cccc4ccccc34)n2)nc1	n	n	n	n	u	40µM
CN1C(=O)C2C=CC1C1C(=O)N(c3ccccc3)C(=O)C21 (stereo unspecified)	6.31µM	n	n	x	n	n
CC(C)Cn1cc(C(=O)NCCCN2CCCC2=O)c2c3ccccc3n(C)c2c1=O	n	n	n	n	u	16µM
O=C(COc1ccc(Cl)cc1)Nc1ccc2oc(-c3ccncc3)nc2c1	n	n	n	n	n	n
NS(=O)(=O)c1cccnc1Nc1c(Cl)cccc1Cl	n	n	n	n	n	28.2µM
COC(=O)c1ccc(Sc2ccc(Cl)cc2)c(N)c1	n	n	n	n	n	25.1µM
O=C(NCc1cccnc1)c1nn(-c2ccc(F)cc2)nc1CO	x	x	n	x	x	25.1µM
Cc1csc2nc3ccccc3c(=O)n12	n	n	n	n	n	14µM
CCN1CCN(C(=O)Cn2c(-c3cccs3)cc3cc(Cl)ccc32)CC1	x	x	n	x	x	31.6µM
Cc1cc(=O)oc2cc(OCC(=O)Nc3ccc(N4CCC(C)CC4)cc3)ccc12	n	n	n	n	n	n
COc1cccc(/C=C/C(=O)OCC(=O)Nc2cc(C(F)(F)F)ccc2Cl)c1	n	n	n	n	u	35.5µM
c1ccc(C2CC(c3cccs3)=NN2c2ccccc2)cc1 (stereo unspecified)	n	n	n	20µM	x	n
COc1cccc(CN2C(=O)NC(C)(C3CCN(Cc4cc(Cl)ccc4O)CC3)C2=O)c1OC (stereo unspecified)	x	x	n	x	x	x
O=C(NCc1ccccc1Cl)c1ccc(NC(=O)N2CCSc3ncccc32)cc1	x	x	n	x	x	28.2µM
CCCCC1OC23CCCCC2C(C#N)(C#N)C1(C#N)C(=N)O3 (stereo unspecified)	n	n	n	x	u	n
CCOC(=O)c1c(-c2ccccc2)[nH]c2ccc(O)cc12	n	n	n	n	n	32µM
O=C(c1cc(C2CC2)nn1-c1ccccc1)N1CCN(Cc2ccccc2F)CC1	n	n	n	n	x	n
Cc1ccc(-n2nc(CO)c(C(=O)NCCCc3ccccc3)n2)cc1C	x	x	n	x	x	32µM
COc1ccccc1-c1ccnc(-n2ncc(C(=O)NCC3(N4CCOCC4)CCCC3)c2C)n1	x	x	n	x	x	x
COc1ccc(-c2cc(C(=O)N3CCN(c4ncccn4)CC3)c3ccccc3n2)cc1OC	n	n	n	n	x	n
COC(=O)C(CC(C)C)Oc1ccc2c(C)cc(=O)oc2c1 (stereo unspecified)	u	n	n	x	n	15.8µM
